Results reported in PubChem BioAssay AID1745857 (National Center for Advancing Translational Sciences (NCATS), 2022).
Hit rate of the full screen: of about 120,000 compounds, about 370 (0.31%) were called active. Another 4% or so got no clear call; they are omitted. The call rests on the fitted dose curve. Shown is part of a subset that was picked to be rich in actives. Where a call stands in place of a potency, no number is given.

Test: Primary qHTS Assay for Foot and Mouth Disease Virus Antivirals against NCGC Sytravon and CBC Compound Libraries: Renilla Luciferase Signal; further: nearly all actives have a fitted effect of over 55% in size
Conditions: FMDV replicon cells; series mostly up to 57.5 µM
Potency means the concentration at half of the fitted maximal effect.

For CCOc1ccc(-c2noc(-c3nnn(-c4ccc(C(C)C)cc4)c3N)n2)cc1, which Potency is on record?
Its Potency is “inactive”.

Which Potency does the source give for O=S1(=O)c2ccc(N3CCN(Cc4ccccc4F)CC3)cc2Oc2ccccc2CN1Cc1cn(Cc2ccc(Cl)cc2)nn1 here?
The Potency was “inactive”.

For COc1cccc(CNC(=O)N2CCN(Cc3ccc(Br)s3)CC2)c1, which Potency is on record?
Its Potency is “inactive”.

Which Potency does the source give for O=C(CCC(=O)c1ccc(Cl)cc1)OCc1ccc(Cl)cc1Cl here?
The Potency was “inactive”.

With Cc1nc(-c2ccc(F)cc2)sc1C(=O)N[C@H](C(=O)O)C(C)C as the compound, how does the Potency read?
Its Potency is “inactive”.

Which Potency does the source give for CCOC(=O)c1c(S(=O)(=O)Nc2cc(Cl)c(OC)cc2OC)c(C)n(C)c1C here?
Its Potency is “inactive”.

Which Potency does the source give for Cc1c(-c2nsc(NC(=O)c3cccc(Cl)c3)n2)nnn1-c1ccccc1C(F)(F)F here?
The Potency was 12.6 µM (active).

For NS(=O)(=O)c1ccc(NC(=O)COc2ncnc3ccc(Br)cc23)cc1, which Potency is on record?
Its Potency is “inactive”.

Which Potency does the source give for CSCCCNC(=S)NNC(N)=O here?
The Potency was “inactive”.

For COC(=O)c1cc(NC(=O)CSc2nnc(Cc3ccc(OC)cc3)n2C)ccc1Cl, which Potency is on record?
Its Potency is “inactive”.

For COc1ccc(C(=O)/C(=C/c2ccncc2)c2nc3ccccc3o2)cc1OC, which Potency is on record?
Its Potency is 15.8 µM (active).

With C#CC[N+]1(C)C(C)CCCC1C (stereo unspecified) as the compound, how does the Potency read?
Its Potency is “inactive”.

Which Potency does the source give for Cc1ccc2c(Cn3nnc(-c4ccc(F)cc4)n3)cc(=O)oc2c1 here?
Its Potency is “inactive”.

For CCOC(=O)C1=C(CNCc2ccc(C)cc2)NC(=O)NC1c1ccc(Cl)cc1 (stereo unspecified), which Potency is on record?
The Potency was “inactive”.

With CCC(C)NCCC(c1ccccc1)c1ccc(C)c(C)c1O (stereo unspecified) as the compound, how does the Potency read?
Its Potency is “inactive”.

With CC(CCN1CCC(C(O)(c2ccccc2)c2ccccc2)CC1)Oc1ccc([N+](=O)[O-])cc1Cl (stereo unspecified) as the compound, how does the Potency read?
The Potency was “inactive”.

With CN(C)CCNC(C(=O)O)c1c[nH]c2cc(F)ccc12 (stereo unspecified) as the compound, how does the Potency read?
Its Potency is “inactive”.

Which Potency does the source give for Cc1cccc(CN2CCN(Cc3cc(=O)oc4c(C)c(O)ccc34)CC2)c1 here?
The Potency was 20 µM (active).

For FC(F)(F)c1ccccc1C(c1ccccc1)N1CCCNCC1 (stereo unspecified), which Potency is on record?
The Potency was “inactive”.

With COc1ccc(NC(C)=O)cc1NC(=O)/C=C/c1nc2ccccc2o1 as the compound, how does the Potency read?
The Potency was “inactive”.

Which Potency does the source give for COc1c(C)cccc1C(=O)Nc1cccc2ncccc12 here?
Its Potency is “inactive”.

For Cc1ccc(N/N=C/C=C/c2ccccc2)cc1Cl, which Potency is on record?
The Potency was “inactive”.

With COc1ccc(-c2csc3c2NC(=O)CC3c2ccc(OCC(N)=O)c(OC)c2)cc1 (stereo unspecified) as the compound, how does the Potency read?
Its Potency is 2.82 µM (active).

With CC(C)(C)C(=O)NCCCC(=O)NCCc1ccccc1 as the compound, how does the Potency read?
Its Potency is “inactive”.

Which Potency does the source give for Cc1ccc(CCC(=O)Nc2ccc(C)c(C)c2)s1 here?
The Potency was “inactive”.

For CCc1ccc(/C=C/C(=O)c2cc3ccccc3oc2=O)cc1, which Potency is on record?
Its Potency is “inactive”.

For CCCN(CC(=O)Nc1cccc(C(=O)NC2CC2)c1)Cc1nnc(-c2cccs2)o1, which Potency is on record?
The Potency was “inactive”.

Which Potency does the source give for Cc1[nH]c2ccccc2c1C(C(=O)O)N1CCN(Cc2ccccn2)CC1 (stereo unspecified) here?
Its Potency is “inactive”.

Which Potency does the source give for CCCNC(=O)c1ccc(NC(=O)CCc2ccccc2)cc1 here?
Its Potency is “inactive”.

For O=C(NC(Cc1cccc(F)c1)c1cccc(F)c1)C1CCOCC1 (stereo unspecified), which Potency is on record?
The Potency was “inactive”.

For CCOc1ccc(NC(C)=O)cc1S(=O)(=O)Nc1ccccc1-c1nnc2n1CCCCC2, which Potency is on record?
The Potency was “inactive”.

Which Potency does the source give for Cc1ccc(NS(=O)(=O)c2c(C)[nH]c(C)c2C(=O)N2CCCCC2)c(C)c1 here?
The Potency was “inactive”.

With O=C(NCc1cccs1)C1CCN(c2nccn3nc(-c4ccccc4)cc23)CC1 as the compound, how does the Potency read?
The Potency was “inactive”.

For Cc1ccccc1Nc1nc(-c2ccc([N+](=O)[O-])cc2)nc2ccccc12, which Potency is on record?
The Potency was “inactive”.

Which Potency does the source give for COc1ccc(-c2c(C)c3ccc(OS(C)(=O)=O)cc3oc2=O)cc1 here?
Its Potency is 15.8 µM (active).

Which Potency does the source give for CCCOc1ccc(NC(=O)COc2cccc(C)c2C)c2cccnc12 here?
The Potency was “inactive”.

With O=C(NCCOc1ccccc1F)c1n[nH]c(=O)c2ccccc12 as the compound, how does the Potency read?
Its Potency is “inactive”.

Which Potency does the source give for COc1ccc(/C=C/c2nc3ccccc3o2)cc1OCC(C)C here?
The Potency was “inactive”.

For COCCCn1c(C)cc(C(=O)CSc2ncnc3ccccc23)c1C, which Potency is on record?
Its Potency is 1.41 µM (active).

With Fc1ccc(Oc2ccc(CNc3ncccn3)cn2)cc1 as the compound, how does the Potency read?
Its Potency is “inactive”.

For COC(=O)c1ccc(C2C(c3ccccc3)=C(O)C(=O)N2c2ccc(Cl)cc2)cc1 (stereo unspecified), which Potency is on record?
Its Potency is “inactive”.

For Cc1nn(Cc2ccc(F)cc2)c(C)c1NC(=O)c1noc2c1CCc1ccccc1-2, which Potency is on record?
The Potency was “inactive”.

For COc1ccc(-n2nnc(-c3nsc(NC(=O)c4ccc(C)c(C)c4)n3)c2C)cc1Cl, which Potency is on record?
Its Potency is “inactive”.

Which Potency does the source give for CC(Oc1ccc(C#N)cc1)C(=O)NC(C1CC1)C1CC1 (stereo unspecified) here?
Its Potency is “inactive”.

For O=C(Nc1cccc(-c2nc3cc(Cl)ccc3o2)c1)c1ccccc1, which Potency is on record?
Its Potency is “inactive”.

With O=C(COc1ccc2c(c1)CCC2)OCC(=O)c1ccc2c(c1)OCCO2 as the compound, how does the Potency read?
Its Potency is “inactive”.

Which Potency does the source give for CCCCNC(=O)c1cccc(N)c1 here?
Its Potency is “inactive”.

With CC(=O)Nc1ccc(NC(=O)COC(=O)c2oc3ccccc3c2C)cc1 as the compound, how does the Potency read?
The Potency was “inactive”.

For O=C(Nc1ccccc1)C1=C(Nc2ccc(F)cc2F)c2ccccc2S1(=O)=O, which Potency is on record?
The Potency was “inactive”.

For COC(=O)CN1CCCC1c1ccsc1 (stereo unspecified), which Potency is on record?
The Potency was “inactive”.

For CCOc1ccc(CCNC(=O)C(C)n2nc(C)n3c(cc4sccc43)c2=O)cc1OCC (stereo unspecified), which Potency is on record?
The Potency was “inactive”.

With Nc1nccnc1C(=O)NCCc1ccc(F)cc1 as the compound, how does the Potency read?
The Potency was “inactive”.

Which Potency does the source give for CN(Cc1ccc2c(c1)OCCO2)CC(O)COc1ccccc1C(C)(C)C (stereo unspecified) here?
Its Potency is “inactive”.

With O=C(OC1CCCCC1=O)c1ccc(Cl)c(Cl)c1 (stereo unspecified) as the compound, how does the Potency read?
Its Potency is “inactive”.

With CC(=O)Oc1ccc2c(C)c(-c3ccccc3)c(=O)oc2c1 as the compound, how does the Potency read?
The Potency was “inactive”.

For C[C@@H](C(=O)N1CCN(c2ccccc2)CC1)n1cnc2ccccc2c1=O, which Potency is on record?
The Potency was “inactive”.

For O=C(NC1CCCCC1)c1ccc2c(c1)N(Cc1ccc(Cl)cc1)C(=O)c1ccccc1S2=O (stereo unspecified), which Potency is on record?
The Potency was “inactive”.

With COc1cc(CNC(=O)Cc2ccc(OC)c(OC)c2)ccn1 as the compound, how does the Potency read?
Its Potency is “inactive”.

Which Potency does the source give for Cc1[nH]n(-c2nc(-c3ccccc3)cs2)c(=O)c1CC(=O)Nc1cccc(Cl)c1 here?
Its Potency is “inactive”.

For COc1ccc(NC(=O)COC(=O)c2nn(C)c(=O)c3ccccc23)cc1Cl, which Potency is on record?
The Potency was “inactive”.

With C=C(C)CN1CCN(CCO)CC1 as the compound, how does the Potency read?
Its Potency is “inactive”.

Which Potency does the source give for CC(C)c1ccc2oc(=O)cc(CN3CCN(Cc4ccccc4)CC3)c2c1 here?
The Potency was “inactive”.

For COC(=O)Cc1csc(NC(=O)Cc2c(C)c3ccc(OC)cc3oc2=O)n1, which Potency is on record?
The Potency was “inactive”.

Which Potency does the source give for N#Cc1ccc(-c2ccc(OCc3ccccc3C#N)cc2)cc1 here?
Its Potency is “inactive”.

Which Potency does the source give for COc1ccc(OC)c(CCNC(=O)CSCc2cnn(-c3ccccc3)c2-n2cccc2)c1 here?
The Potency was “inactive”.

Which Potency does the source give for CC(C)(C)c1ccc2c(c1)OCCOCCOCCOc1ccc(C(C)(C)C)cc1OCCOCCOCCO2 here?
The Potency was 25.1 µM (active).

For CCC(Nc1ccc2oc(C)nc2c1)C(=O)Nc1ccc(F)cc1 (stereo unspecified), which Potency is on record?
The Potency was “inactive”.

With COc1ccc(OC)c(CNC(=O)c2scnc2C)c1 as the compound, how does the Potency read?
The Potency was “inactive”.

Which Potency does the source give for CCc1cc(C(=O)N2CCN(c3ccccc3OC)CC2)no1 here?
The Potency was “inactive”.

With Cc1cc2oc(=O)cc(CN3CCN(c4ccccc4)CC3)c2cc1O as the compound, how does the Potency read?
Its Potency is “inactive”.

For Cc1cccc2nc(-c3ccc(N4CCOCC4)cc3)c(Nc3ccc4c(c3)OCCO4)n12, which Potency is on record?
The Potency was “inactive”.

Which Potency does the source give for O=C(O)c1ccc2c(c1)N(Cc1ccc(F)cc1)C(=O)c1ccccc1S2=O (stereo unspecified) here?
The Potency was 8.91 µM (active).

For Cc1nn(Cc2ccc(F)cc2)c(C)c1NC(=O)c1cc(CC(C)C)on1, which Potency is on record?
The Potency was 25.1 µM (active).

With Cc1cccc(NC(=O)CSc2ncnc3ccccc23)c1 as the compound, how does the Potency read?
The Potency was “inactive”.

With Cc1ccccc1NS(=O)(=O)c1ccc(C(=O)N(C)CC(=O)Nc2cccc3ccccc23)cc1 as the compound, how does the Potency read?
Its Potency is “inactive”.

With Cn1nc(CC(=O)Nc2cccc(Cl)c2)c2ccccc2c1=O as the compound, how does the Potency read?
Its Potency is 7.94 µM (active).
